In the library only some 2.2% were active in any assay of this set; here they are far more common.
Abeta rescue – compounds reversing amyloid beta toxicity in yeast | Potency, µM (series often up to 46.1 µM), usual class: activators | yeast expressing A-beta42, growth rescue, OD600, 48 h; response scale: 0% DMSO, 100% iron-clioquinol control | 410,000 compounds, 0.063% hits; also: nearly all actives have a fitted effect of over 55% in size
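Yeast A-beta toxicity model in growth medium with pinned compounds, 48 h at 30 C; growth read as absorbance at 600 nm. Normalized to FeCl3/clioquinol equimolar mix (positive) and DMSO (negative).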
aSyn rescue – alpha-synuclein toxicity inhibition in yeast; Yeast expressing alpha-synuclein, growth rescue, BacTiter-Glo, 24 h; Potency, µM (titrated, usually from 46.1 µM), for the others: at the highest dose growth rescue (activation), actives largely listed as activators; 370,000 compounds, 0.14% hits; also: % of control where 0% means no effect; nearly all actives have a fitted effect of over 65% in size
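Galactose-induced alpha-syn yeast (OD600=0.02, raffinose-pregrown) + pinned cpd, 24 hr, 30 deg C; growth by BacTiter-Glo luminescence. Growth restoration scores as activation.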
TDP-43 yeast inh – TDP-43 toxicity inhibition in yeast. TDP-43 expressing yeast growth rescue, BacTiter-Glo, 24 h. 410,000 compounds, 1.8% hits. Potency, µM (top dose mostly 46.1 µM), without a hit: at the highest dose growth rescue (activation), usual class: activators; also: % of control where 0% means no effect; nearly all actives have a fitted effect of over 50% in size
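Growth rescue of TDP-43-toxic yeast measured as ATP luminescence (BacTiter-Glo). Cells grown to mid-log in raffinose, induced in galactose at OD600=0.02, exposed to compound 24 hr at 30 deg C.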
FUS yeast rescue – rescues growth of FUS-expressing yeast; AID 1347120; Potency, µM (highest dose often 76.6 µM), hits mostly activators; S. cerevisiae FUS-expressing, growth rescue, OD600, 24 h; 390,000 compounds, 0.24% hits;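 also: plate controls were DMSO vehicle for no effect and reference control for full effect; nearly all actives have a fitted effect of over 55% in size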
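Absorbance at 600 nm, taken 24hr after compound addition, measured rescue of FUS-yeast growth at 30C. Induction used 2% galactose with seeding at OD 0.005. Controls: CP55940 from 92uM final, DMSO only.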
Mito fusion act – blocks mitochondrial division or promotes mitochondrial fusion | AID 485298 | S. cerevisiae fusion-defective mutant growth rescue, CellTiterGlo 48 h | Potency, µM (top dose mostly 46.1 µM), for inactives: top-dose growth rescue (activation), hits mostly activators | 320,000 compounds, 0.23% hits; also: % of control where 0% means no effect; nearly all actives have a fitted effect of over 45% in size
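Compounds are tested for their ability to restore growth of mitochondrial fusion-defective yeast strains at non-permissive 37C in YPEG medium over 48 hours. Viability is quantified by luciferase luminescence.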
An asterisk follows results filed as active; i = inactive; ? = inconclusive; · = no result shown. Calls follow the shape of the dose curve; as a rule, active = well fitted curve in the direction sought with a large enough effect; inconclusive = small, poorly fitted or top-dose-only effect, or another doubt; inactive = no such curve, though single readings can be large; an effect the other way counts as inactive or inconclusive. Potency is read from the fitted curve at half-maximal effect.

SMILES	Abeta rescue	aSyn rescue	TDP-43 yeast inh	FUS yeast rescue	Mito fusion act
CC(C)c1nc2ccc(C(=O)NCc3ccccc3Br)cc2o1	i	·	1%	i	·
CCCCOc1c(Cl)cc(C(=O)N(Cc2ccc(C)o2)C2CCS(=O)(=O)C2)cc1Cl (configuration not stated)	i	·	?	?	·
CCOC(=O)C(CC)Sc1ccc2nnc(-c3ccc(F)cc3)n2n1 (configuration not stated)	·	-22%	·	·	·
CCCCC[C@@H](C)N1C[C@H](COCc2ccccc2)Oc2cc(N3CC[C@@H](O)C3)ccc2S1(=O)=O	i	0%	-1%	?	·
COc1ccccc1NC(=S)N(Cc1ccccc1)Cc1ccccn1	?	4%	22µM*	i	13%
COc1ccc(C(=O)/C=C2/C(=O)Nc3ccccc32)cc1OC	i	2%	-2%	?	8%
COc1ccccc1NC(=O)Nc1nc(CC(=O)N2CCN(c3ccccc3)CC2)cs1	i	4.5µM*	0%	?	-19%
CCCCc1ccc(/C=C(\C#N)C(N)=S)s1	?	24%	20µM*	i	-15%
Cc1ccccc1-n1c(SCC(=O)Nc2ccccc2Cl)nc2n[nH]c(C)c2c1=N	i	6%	9%	i	11µM*
CNC(=O)c1ccccc1Nc1ccc(SC(F)F)cc1	i	-29%	22µM*	i	10%
O=C1c2ccccc2C2(c3ccccc3)N1CCN2C(=O)C(Cl)(Cl)Cl (configuration not stated)	i	5%	13µM*	i	-9%
CC1(C)CCC(c2ccc(Cl)cc2)=C(CN2CCN(c3ccc(C(=O)NS(=O)(=O)c4ccc(N[C@H](CCN5CCOCC5)CSc5ccccc5)c(S(=O)(=O)C(F)(F)F)c4)cc3)CC2)C1	·	-6%	·	·	·
O=S(=O)(Nc1ccc2c(c1)OCCO2)c1ccc2oc3ccccc3c2c1	i	25µM*	?	i	?
Cc1ccc(Cn2c(C)c(CNCC(C)c3ccccc3)c(C(=O)O)c2C)cc1 (configuration not stated)	i	·	-5%	i	·
O=C(Nc1nnc(-c2ccc(F)cc2)o1)c1cccc([N+](=O)[O-])c1	?	?	11µM*	i	2%
CCCOc1ccc(C(=O)Nc2cc(-c3nc4ccccc4[nH]3)ccc2C)cc1	i	·	13µM*	i	·
COc1ccc(N=C2SC(CC(=O)Nc3ccccc3)C(=O)N2CCc2ccccn2)cc1 (configuration not stated)	i	-2%	21%	·	3%
O=C(Nc1cccc(S(=O)(=O)N2CCCCC2)c1)[C@@H]1CCCN1S(=O)(=O)c1ccccc1C(F)(F)F	i	0%	-22%	25µM*	·
CSc1ccc(CCNC(=O)c2ccc3c(Cl)c4c(nc3c2)CCCC4)cc1	i	·	26%	i	·
CCN1CCN(C(c2ccccc2Cl)c2sc3nc(-c4ccco4)nn3c2O)CC1 (configuration not stated)	i	·	4%	i	·
COc1ccc(CCSc2n[nH]c(C(C)C)n2)cc1	·	-4%	·	·	·
CCCCC(=O)Nc1cc(-c2cn3cccnc3n2)ccc1C	i	·	-8%	i	·
Cc1ccc(-n2c(=O)c3c4c(sc3n(Cc3cccc(Cl)c3)c2=O)CCC4)cc1C	i	·	14%	i	·
O=C(Cn1nc2c(cc1=O)CCCC2)Nc1ccc(F)cc1F	i	·	1%	i	·
C[C@]12CC[C@@H]3c4ccc(OC(=O)c5ccccc5)cc4CC[C@H]3[C@@H]1CC[C@@H]2O	i	6%	18%	i	7%
SMILES	Abeta rescue	aSyn rescue	TDP-43 yeast inh	FUS yeast rescue	Mito fusion act
O=C(Nc1ccccc1Cl)c1cc(C2CCCN(C(=O)C3CCCCC3)C2)on1 (configuration not stated)	i	14%	16µM*	i	·
O=C(Nc1cccc(-c2nc3cccnc3s2)c1)c1cccc(Br)c1	i	·	6.3µM*	i	·
CCOC(=O)C1=CCN(S(=O)(=O)c2ccccc2F)C1c1ccc(C)cc1 (configuration not stated)	i	2%	0%	i	·
C#CCOCCOCCOCCNc1nc(N2CCN(C(=O)CCCCCCCCCCNC(=O)[C@H]([C@@H](C)CC)n3cc(CCCCCN)nn3)CC2)nc(N2CCN(C(=O)CCCCCCCCCCNC(=O)[C@@H]([C@H](C)CC)n3cc(CCCCCN)nn3)CC2)n1	·	·	·	·	-16%
CCc1nn(C(C)C(=O)N2CCN(c3ccc(OC)cc3)CC2)c(=O)c2cc3occc3n12 (configuration not stated)	i	0%	32µM*	i	-8%
S=c1nn[nH]n1C12CC3CC(CC(C3)C1)C2	i	-18%	7.9µM*	i	4%
COc1ccc(NC(=S)NC(=O)c2ccccc2)cn1	i	2%	5%	i	-8%
CC(CCC(C)[n+]1cccc(Br)c1)[n+]1cccc(Br)c1 (configuration not stated)	·	-10%	·	·	·
